Source: PubChem BioAssay AID1159580 (chemical genetic matrix, 2015)
Several values for one entry are separate records, joined by “and”; a condition that tells them apart may be missing. Identical values can stand only once. In all, about 5,500 compounds went through this assay and about 2,000 (36%) were called active. Roughly 18% stayed inconclusive and do not appear here. Rule as the data show it: active = normalized growth mostly below about 0.91 (no sharp cut-off); inconclusive = no clear call, values can overlap the other calls; inactive = mostly above about 0.92. This is one part of the list.

Experiment: chemical genetic growth profiling, strain panel (AID 1159580);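 also: tested at 20 µM; growth read once vehicle control cultures reached saturation at 30 °C; 1 = growth at the plate median or of vehicle wells; lower values mean less growth of the strain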
Settings: S. cerevisiae deletion strains, growth OD

Measured: normalized growth

COc1ccccc1N1CCN(CCCNc2cc(=O)n(C)c(=O)n2C)CC1
inactive: locus YAL013W, strain DEP1, active compounds read low 0.976 | locus YAL021C, strain ccr4, active compounds read low 0.998 | locus YAL026C, strain drs2, active compounds read low 1.02 | locus YAL030W, strain snc1, active compounds read low 1.01 | locus YAL040C, strain CLN3, active compounds read low 1 | locus YBL061C, strain skt5, active compounds read low 1.01 | locus YBR009C, strain hhf1, active compounds read low 1 | locus YBR021W, strain FUR4, active compounds read low 1.05 | locus YBR023C, strain chs3, active compounds read low 1.02 | locus YBR171W, strain sec66, active compounds read low 1.02 | locus YBR229C, strain ROT2, active compounds read low 0.952 | locus YBR231C, strain swc5, active compounds read low 1.01 | locus YBR279W, strain paf1, active compounds read low 1.01 | locus YCL011C, strain gbp2, active compounds read low 1.01 | locus YCL016C, strain dcc1, active compounds read low 1.01 | locus YCL029C, strain bik1, active compounds read low 0.984 | locus YCL061C, strain MRC1 (second series), active compounds read low 1 | locus YCL061C, strain MRC1, active compounds read low 1.02 | locus YCL069W, strain vba3, active compounds read low 1.02 | locus YCR088W, strain abp1, active compounds read low 1.01 | locus YDL005C, strain med2, active compounds read low 1.02 | locus YDL035C, strain GPR1, active compounds read low 0.986 | locus YDL040C, strain nat1, active compounds read low 0.994 | locus YDL074C, strain BRE1, active compounds read low 0.961 | locus YDL101C, strain DUN1, active compounds read low 0.959 | locus YDL134C, strain PPH21, active compounds read low 0.984 | locus YDL185W, strain tfp1, active compounds read low 0.961 | locus YDL192W, strain arf1, active compounds read low 0.99 | locus YDR001C, strain nth1, active compounds read low 1.01 | locus YDR069C, strain doa4, active compounds read low 1.01 | locus YDR101C, strain arx1, active compounds read low 0.994 | locus YDR137W, strain rgp1, active compounds read low 1.03 | locus YDR150W, strain NUM1, active compounds read low 0.968 and 1.01 | locus YDR159W, strain sac3, active compounds read low 1 | locus YDR162C, strain NBP2, active compounds read low 0.962 | locus YDR195W, strain ref2 1.01 | locus YDR297W, strain sur2, active compounds read low 1.01 | locus YDR318W, strain mcm21, active compounds read low 1.01 | locus YDR334W, strain swr1, active compounds read low 1.02 | locus YDR335W, strain msn5, active compounds read low 1.02 | locus YDR363W, strain ESC2, active compounds read low 1 | locus YDR388W, active compounds read low 0.998 | locus YDR392W, strain spt3, active compounds read low 0.944 | locus YDR502C, strain sam2, active compounds read low 1 | locus YEL003W, strain gim4, active compounds read low 1.01 | locus YEL037C, strain rad23, active compounds read low 1.01 | locus YEL061C, strain CIN8 (second series), active compounds read low 1.01 | locus YEL061C, strain CIN8, active compounds read low 0.986 | locus YER002W, strain NOP16, active compounds read low 0.991 | locus YER015W, strain faa2, active compounds read low 1.02 | locus YER016W, strain bim1, active compounds read low 1.02 | locus YER110C, active compounds read low 0.994 | locus YER111C, strain swi4, active compounds read low 1 | locus YER155C, strain BEM2 (second series), active compounds read low 1.02 | locus YER155C, strain BEM2, active compounds read low 0.993 | locus YER167W, strain BCK2, active compounds read low 0.98 | locus YFR010W, strain ubp6, active compounds read low 1.02 | locus YGL078C, strain dbp3, active compounds read low 0.99 | locus YGL086W, strain mad1, active compounds read low 1.01 | locus YGL167C, strain pmr1, active compounds read low 1.01 | locus YGL173C, strain kem1, active compounds read low 1.01 | locus YGL227W, strain vid30, active compounds read low 1.01 | locus YGL240W, strain doc1, active compounds read low 0.996 | locus YGL248W, strain PDE1, active compounds read low 0.974 | locus YGL253W, strain hxk2, active compounds read low 1.01 | locus YGR078C, strain PAC10, active compounds read low 0.981 and 0.985 | locus YGR135W, strain pre9, active compounds read low 0.985 | locus YGR229C, strain SMI1, active compounds read low 1.01 | locus YGR252W, strain gcn5, active compounds read low 1.05 | locus YHR013C, strain ard1, active compounds read low 1.01 | locus YHR027C, strain rpn1, active compounds read low 1.01 | locus YHR030C, strain SLT2, active compounds read low 0.983 | locus YHR079C, strain IRE1 (second series), active compounds read low 1 | locus YHR094C, strain hxt1, active compounds read low 0.992 | locus YHR129C, strain ARP1, active compounds read low 0.988 | locus YHR142W, strain chs7, active compounds read low 1.01 | locus YHR200W, strain rpn10, active compounds read low 0.994 | locus YIL066C, strain RNR3, active compounds read low 0.985 | locus YIL073C, strain SPO22, active compounds read low 0.998 | locus YIL125W, strain kgd1, active compounds read low 0.997 | locus YIR030C, strain dcg1, active compounds read low 0.983 | locus YJL092W, strain hpr5, active compounds read low 1.01 | locus YJL095W, strain BCK1 (second series), active compounds read low 1.01 | locus YJL095W, strain BCK1, active compounds read low 1 | locus YJL115W, strain asf1, active compounds read low 1.03 | locus YJL129C, strain trk1, active compounds read low 1.05 | locus YJL134W, strain LCB3, active compounds read low 0.98 | locus YJL154C, strain vps35, active compounds read low 1.02 | locus YJL164C, strain tpk1, active compounds read low 1.01 | locus YJL166W, strain qcr8, active compounds read low 1.01 | locus YJL168C, strain set2, active compounds read low 0.998 | locus YJL187C, strain SWE1 (second series), active compounds read low 0.978 | locus YJL187C, strain SWE1, active compounds read low 1.01
